# An excerpt weighted towards active compounds, which were near 3.4% of everything screened.
# Tau fibril FP: blocks human tau fibril formation measured by polarization; P10636; AID 1468; actives 0.39% (n = 280,000); K18 P301L tau heparin fibrillization, Alexa594 FP, 6 h; Potency, µM (doses to about 57.7 µM), for the others: at the highest dose activity, negative = inhibition, most hits filed as inhibitors; further: nearly all actives have a fitted effect of over 55% in size
# Target sequence (P10636 561-689 P618L limits assumed): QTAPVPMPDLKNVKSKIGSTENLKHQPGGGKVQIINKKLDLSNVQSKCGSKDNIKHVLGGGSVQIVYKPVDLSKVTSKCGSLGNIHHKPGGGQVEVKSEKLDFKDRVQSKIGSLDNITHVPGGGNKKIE
#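 Steps: dispense K18 P301L tau (15 uM plus 0.24 uM Alexa 594 tracer, final) in pH 7 sodium acetate; add compound; add heparin (20 uM final); incubate 6 hr, 37 C; add ThT (30 uM final); after 1 hr ambient, read FP.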
# Tau fluor cs: counter-screen for tau fibril formation inhibitors. tau K18 P301L Alexa594 fluorescence, heparin fibrillization. Potency, µM (series often up to 57.7 µM), inactives show at the top dose activity change, negative = decrease. actives 0.93% (n = 280,000); further: nearly all actives have a fitted effect of over 55% in size
#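 Human K18 P301L tau (15 uM unlabeled plus 0.24 uM Alexa 594-labeled, final) in 100 mM sodium acetate pH 7 was mixed with compound and 20 uM heparin and incubated 6 hr at 37 C.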
# JMJD2E inh: inhibitors of human JMJD2E histone demethylase; B2RXH2; JMJD2E catalytic domain, FDH-coupled NADH fluorescence (FDH is formaldehyde dehydrogenase); Potency, µM (highest dose often 57.1 µM), for the others: top-dose activity change, negative = inhibition, most hits filed as inhibitors; actives 1.6% (n = 230,000); AID 2147; active means well fitted inhibition curve with a large enough effect, not every such curve was filed as active; inconclusive means small, poorly fitted or top-dose-only effect, or another doubt; inactive means no such curve, though single readings can be large or run the other way;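 further: 0% = wells with enzyme and -100% = buffer wells without enzyme; nearly all actives have a fitted effect of over 50% in size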
# RGS12 GoLoco inh: RGS12 GoLoco-Gai1 interaction inhibition. P63096. AID 880. Gai1:RGS12 GoLoco peptide FP, rhodamine, 10 min. Potency, µM (doses to about 61.6 µM), inactives show top-dose activity, negative = inhibition, most hits filed as inhibitors. actives 0.44% (n = 230,000); active means well fitted inhibition curve with a large enough effect, not every such curve was filed as active; inactive means no such curve, though single readings can be large or run the other way; further: nearly all actives have a fitted effect of over 30% in size
# Target sequence (P63096 whole entry, looked up): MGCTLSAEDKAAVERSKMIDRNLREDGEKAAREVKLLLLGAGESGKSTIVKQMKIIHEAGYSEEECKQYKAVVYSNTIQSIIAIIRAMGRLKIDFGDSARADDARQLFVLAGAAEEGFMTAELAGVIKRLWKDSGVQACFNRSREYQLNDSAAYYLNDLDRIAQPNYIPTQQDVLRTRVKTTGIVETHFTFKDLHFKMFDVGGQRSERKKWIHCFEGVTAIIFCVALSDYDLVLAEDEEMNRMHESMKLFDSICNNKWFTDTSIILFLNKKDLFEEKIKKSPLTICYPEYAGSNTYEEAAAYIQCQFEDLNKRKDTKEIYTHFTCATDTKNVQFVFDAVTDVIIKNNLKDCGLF
# Tau ThT inhib: inhibitors of human tau fibril formation, thioflavin T binding | P10636 | recombinant tau K18 P301L (four-repeat tau fragment), heparin-induced fibrillization, ThT fluorescence | Potency, µM (highest dose often 57.4 µM), for inactives: at the top dose activity, negative = inhibition, most hits filed as inhibitors | actives 2.1% (n = 270,000); further: nearly all actives have a fitted effect of over 55% in size
#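 Aggregation was driven by heparin (20 uM final) acting on recombinant tau […] bearing P301L in 100 mM sodium acetate pH 7; fibrils were detected with Thioflavin T.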
# * = called active by the depositor; ? = inconclusive; / = no result given; [ ] = remark or other dose. Unless noted, the call rests on the fitted dose curve; in most records, active means well fitted curve in the direction sought with a large enough effect; inconclusive means small, poorly fitted or top-dose-only effect, or another doubt; inactive means no such curve, though single readings can be large; an effect the other way counts as inactive or inconclusive. Unless noted, on the % scale 0 is the no-effect control and ±100 the full control effect; potency means the concentration at half of the fitted maximal effect.
SMILES,Tau fibril FP,Tau fluor cs,JMJD2E inh,RGS12 GoLoco inh,Tau ThT inhib
O=C(O)/C=C\c1c2ccc(=O)c(O)c-2oc2c(O)c(O)ccc12,/,/,/,0.89µM*,/
Cc1nn(C(C)(C)C)c(OC(=O)C(C)(C)C)c1Sc1ccccc1,-4%,-12%,/,/,-10%
NC(=O)c1ccsc1N,32µM*,-25%,-8%,20µM*,20µM*
N#Cc1ccc(C(=O)Nc2ccc(N3CCN(C(=O)c4ccco4)CC3)cc2)c(F)c1,-1%,-17%,0%,0%,1µM*
CCNc1ccc(Br)cc(C(=O)/C=C/c2ccc(Cl)cc2)c1=O,?,?,25µM*,32%,14µM*
O=S(=O)(c1ccc2nc(Nc3ccc(Br)cc3F)ccc2c1)N1CCCCC1,?,?,/,/,-5%
CCN1CCN(c2cc(C)c3cc(NC(=O)c4cccs4)ccc3n2)CC1,12%,?,-1%,6%,?
CC(C)(C)OC(=O)NCc1ccc(NC(=O)c2nc[nH]c2C(=O)N[C@@H](Cc2ccccc2)C(=O)OC(C)(C)C)cc1,8.9µM*,?,?,11%,?
COc1ccc(OC)c(/C=C2\SC(=S)N(C(C(=O)O)c3ccccc3)C2=O)c1 (stereo not drawn),-12%,-15%,-6%,27%,16µM*
Cc1ccc2c(CC(=O)Nc3c(C(=O)Nc4cccc(Cl)c4)oc4ccccc34)coc2c1C,?,-18%,/,/,18%
COc1ccc(NC2=Nc3cccc4cccc2c34)cc1,?,?,-4%,27%,13µM*
COc1ccc(OC)c([C@@H]2Nc3ccc(C(=O)O)cc3[C@@H]3C=CC[C@@H]32)c1,5%,-11%,/,/,?
CCOc1ccc(NC(=O)Nc2cccc(C(=O)O)c2)cc1,5%,-9%,-20%,10%,-11%
COCc1ccc(O)c2ncccc12,-7%,-15%,10µM*,9%,-19%
Cc1ccc(NC(=O)c2nnn(Cc3cccc(C(F)(F)F)c3)c2N)c(C)c1,-5%,-17%,/,/,-13%
CC/C(C)=N\Nc1nc(-c2cc3cc(OC)ccc3oc2=O)cs1,?,18µM*[quencher],?,5%,22µM*
COc1cc(CNc2ccc3[nH]c(=O)[nH]c3c2)ccc1OCC(=O)NC(C)(C)C,?,?,?,-9%,14µM*
CCOc1ccccc1CNC(=O)c1cc2c(=O)n(Cc3ccccc3)ccc2nc1C,4%,3%,/,/,-7%
COc1ccc(O)c(C(=O)c2cc(SCC(=O)O)c3nc4sc5c(c4c(=O)n3c2)CCCC5)c1,-7%,-25%,?,18%,18µM*
CCc1ccccc1NC(=O)C(=O)c1cc(C)n(-c2ccccc2F)c1C,5%,-8%,/,/,1%
COc1cc(OC)cc(N2C(=O)N(Cc3ccc(C(C)(C)C)cc3)c3ccccc3S2(=O)=O)c1,?,-1%,/,/,11%
CCn1c(C)cc(/C=C2/SC(=S)N(CC(=O)O)C2=O)c1C,4%,0%,-14%,6%,?
COc1ccc(/C=C/C(=O)c2ccccn2)cc1,-15%,-22%,?,-10%,20µM*
O=C1N=c2ccccc2=C1c1sc(=S)n(NC(=O)c2cccc(O)c2)c1O,?,?,-14%,6%,?
CC(=O)c1ccc(NC(=S)NCCc2ccc(S(N)(=O)=O)cc2)cc1,8%,-11%,-3%,7%,?
SMILES,Tau fibril FP,Tau fluor cs,JMJD2E inh,RGS12 GoLoco inh,Tau ThT inhib
CC(=O)N(/N=C1\Sc2ccccc2C1=O)c1ccccc1C,6%,-17%,5%,37%,11µM*
CC1=NN(c2ccccc2)C(=O)C1C=Nc1ccc(N(C)C)cc1 (stereo not drawn),5%,?,?,5%,7.9µM*
COc1ccc(-n2c(-c3ccccc3F)nc3c(cnn3-c3ccc(C)cc3)c2=O)cc1,3%,-16%,/,/,-4%
Cc1ccccc1C(=O)Nc1ccc2nc(SCC(=O)N3CCc4ccccc43)sc2c1,?,-12%,/,/,?
CN(C(=S)Nc1ccc(Oc2ccccc2)cc1)c1ccc(O)cc1,0%,-4%,5%,-36%,-2%
CN(C)c1ccc(N=Nc2ccccc2C(=O)OCC(=O)Nc2ccccc2C(F)(F)F)cc1,?,?,0%,2%,5µM*
Cc1cc(N2CCN(C)CC2)nc2ccc(NC(=O)Nc3ccc(Cl)cc3)cc12,-13%,10µM*[quencher],/,/,13µM*
CCOC(=O)c1c(C)[nH]c(N=Nc2ccccc2Cl)c1C,2%,?,-28%,9%,5µM*
Cc1ccc([N+](=O)[O-])c(C)c1,/,/,/,-7%,/
COc1cc(/C=C2\C(=O)NN(c3ccccc3)C2=O)cc([N+](=O)[O-])c1O,-6%,-30%,-15%,-17%,11µM*
CCN1/C(=C/c2ccc3cc(C)ccc3[n+]2C)Sc2ccc3sccc3c21,4%,3.2µM*[fluorescent],-9%,160%,1.6µM*
CC(Oc1ccc(Cl)cc1)C(=O)NNC(=S)NC(=O)c1ccco1 (stereo not drawn),-15%,-19%,20µM*,-2%,?
COc1ccc(-c2oc(NC(C)=O)c(C#N)c2-c2ccc(OC)cc2)cc1,?,16µM*[quencher],-3%,9%,?
S=c1[nH]c2ccc3ccccc3c2[nH]1,1%,0%,?,15%,-3%
C/C(=N/N=C/c1ccc(N(C)C)cc1)c1ccccc1,2%,?,-13%,7%,8.9µM*
O=C(CSc1nc2ccccc2n1Cc1cccc(C(F)(F)F)c1)NCc1ccccc1,2%,-15%,/,/,-12%
CCc1ccc(OCC(=O)N(Cc2ccco2)Cc2ccccc2Cl)cc1,?,-8%,/,/,-11%
COc1ccc2[nH]cc(/C=C/C(=O)c3ccccc3)c2c1,11%,8.9µM*[quencher],-15%,3%,?
CCOC(=O)c1c(C)[nH]c(N=Nc2cccc(OC)c2)c1C,11%,?,-4%,14%,5µM*
CCOc1ccc(NC(=S)Nc2ccc3nsnc3c2)cc1,?,14µM*[quencher],3%,4%,2.5µM*
